Shown is part of a subset that was picked to be rich in hits.
HTT ATP protect – qHTS Multiplex Assay to Identify Dual Action Probes in a Cell Model of Huntington: Cytoprotection (ATP); 230,000 tested, 0.14% active; Potency, µM (doses to about 56.4 µM), inactives show cytoprotection (ATP increase), usual class: activators; PC12 HTT-Q103 induced, cytoprotection, ATP luminescence, 40 h; note: % of control where 0% means no effect; nearly all actives have a fitted effect of over 45% in size
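ATP quantification (ATPlite) reports survival of PC12 cells in which tebufenozide, 100 nM final, switches on Htt exon 1 with 103 glutamines linked to GFP; compounds are titrated.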
HttQ103 aggreg – qHTS Multiplex Assay to Identify Dual Action Probes in a Cell Model of Huntington: Aggregate Formation (GFP); Potency, µM (doses to about 46.1 µM), for the others: at the highest dose activity change, negative = inhibition, usual class: inhibitors; 220,000 tested, 1.1% active; PC12 HttQ103-GFP aggregates, Acumen cytometry, 40 h; note: % is set by controls: 0 for no effect and ±100 for the full control effect; nearly all actives have a fitted effect of over 60% in size
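Multiplexed with ATP-based cell death, this channel scores GFP aggregates in PC12 cells expressing inducible HTTex1-Q103-GFP. Induction used 100 nM tebufenozide; compounds were tested in concentration series.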
PINK1 expr mod – A Quantitative High throughput Screen to Identify Chemical Modulators of PINK1 Expression; Potency, µM (series often up to 76.6 µM), for inactives: at the top dose activation (PINK1 increase), most hits filed as activators; PINK1 immunofluorescence, high-content cytometry, 24 h; 410,000 tested, 0.2% active; active = well fitted activation curve with a large enough effect; inconclusive = small, poorly fitted or top-dose-only effect; cell line not stated here; note: % of control where 0% means no effect; nearly all actives have a fitted effect of over 65% in size
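Cells are seeded, rested 12 hours, then given compound at five concentrations or DMSO for 24 hours. After fixation, blocking and antibody staining, PINK1 amount and mitochondrial localization are scored; CCCP serves as control.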
Epigenetic derep – Quantitative High-Throughput Screen for Regulators of Epigenetic Control; murine LDR cells, GFP reporter derepression, 30 h; Potency, µM (series often up to 53.9 µM), for the others: at the highest dose GFP activation, most hits filed as activators; 280,000 tested, 0.2% active; note: % of control where 0% means no effect; nearly all actives have a fitted effect of over 60% in size
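Murine LDR cells carrying a silenced, genomically integrated CMV-driven GFP reporter were exposed to compound for 30 hours at 37 C. After PBS washes, GFP-positive cells (20–120 um objects) were counted by laser-scanning microplate cytometry.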
* hit, by the source's call; ? = inconclusive; . = not tested or not shown; ! = not active in a repeat; [ ] = remark or other dose. Unless noted, calls come from the whole dose curve; as a rule, active = well fitted curve in the direction sought with a large enough effect; inconclusive = small, poorly fitted or top-dose-only effect, or another doubt; inactive = no such curve, though single readings can be large; an effect the other way counts as inactive or inconclusive. Potency is the fitted concentration of half-maximal effect.

SMILES	HTT ATP protect	HttQ103 aggreg	PINK1 expr mod	Epigenetic derep
COc1ccc(NC(=S)N2CCCN(Cc3cc(C)ccc3C)C2)cc1	-19%	3%	0%	0%
C=CCN1C(=O)C(Cc2ccccc2)S/C1=N/N=C/c1cccs1 (centres undefined)	6%[10 µM]	-10%	1%	1%
CCCCOC(=O)CCc1nc2ccccc2[nH]c1=O	-9%	8%	2%	4%
COc1cc(SC)ccc1C(=O)NC(C)C	13µM*	0%	2%	1%
Nc1c(C(=O)Nc2ccccc2)sc2nc(-c3cccnc3)ccc12	-1%[10 µM]	14%[9.22 µM]	.	3.5µM*
Cc1cnc(CNc2ccnc(-c3ccc(N(C)C)cc3)n2)cn1	-19%	.	-1%	-2%
COc1cccc(-c2cc(C(=O)N3CCCCCC3)no2)c1	-26%[10 µM]	-7%	1%	1%
CO[C@@H]1COC(=O)C/C=C\[C@@H](C)[C@H](OC)COC(=O)[C@H](COCc2ccccc2)NC(=O)C/C=C\[C@H]1C	3.2µM*	.	.	-2%[10.1 µM]
CCOc1ccccc1C1CC(=O)Nc2cc(OC)c(OC)cc21 (centres undefined)	.	.	4%	.
Cc1c(C(=O)N2CCOc3ccc(Cl)cc3C2)sc2ncnc(NCCc3ccccn3)c12	.	.	0%	.
COC(C(=O)C(O)C(C)O)C1Cc2cc3cc(OC4CC(OC5CC(O)C(O)C(C)O5)C(O)C(C)O4)c(C)c(O)c3c(O)c2C(=O)C1OC1CC(OC2CC(OC3CC(C)(O)C(O)C(C)O3)C(O)C(C)O2)C(O)C(C)O1 (centres undefined)	-47%	0.22µM*	0%	.
Cc1ccccc1-n1c(Cn2c(=O)sc3ccccc32)nnc1SCC(=O)N1CCOCC1	-4%	-1%	?	-1%
c1ccc(-c2csc3ncnc(NCC4COc5ccccc5O4)c23)cc1 (centres undefined)	17%[10 µM]	8.9µM*	4%	-4%
CCOC(=O)c1sc(NC(=O)Nc2ccc(Cl)cc2)cc1C	-6%[10 µM]	22µM*	?	1%
Cc1ccc(NC(=S)NC(NC(=O)c2ccccc2)C(Cl)(Cl)Cl)c(C)c1 (centres undefined)	22%[10 µM]	-22%	40µM*	-1%
Cc1cccc(C)c1OCC(=O)Nn1c(COc2ccccc2)nc2ccccc2c1=O	-18%	12%[9.22 µM]	.	0%
COc1cccc(/C=N/Nc2ncnc(Cl)c2N)c1O	-86%[10 µM]	?	?	0%
O=C(Cc1ccccc1)Nn1cnc2ccccc21	-10%[10 µM]	5%	-5%[38.3 µM]	5%
C/C(=N\NC(=O)CSCc1ccc([N+](=O)[O-])cc1)c1ccccc1O	.	10µM*	6%	-1%
Cc1ccc(S(=O)(=O)NC(C)(C)CN2CCC(Cc3ccccc3)CC2)cc1	-5%[10 µM]	-6%[9.22 µM]	40µM*	-1%
CCS(=O)(=O)N1CCC(c2nc(-c3ccc(C(F)(F)F)cc3)no2)CC1	-38%	11µM*	0%[38.3 µM]	-5%
CCCOCc1ccc(O)c2ncccc12	-57%[10 µM]	-44%[9.22 µM]	9%	3.5µM*
Cc1nn(C)c(Cl)c1/C=C/C(=O)O	4%[10 µM]	2%	-1%	0%
CCC(C)n1c(=S)[nH]c2c(sc3ccc([N+](=O)[O-])cc32)c1=O (centres undefined)	18%[10 µM]	10µM*	?	2%
CCCN(c1ccc(OCC)cc1)c1ncnc2nc[nH]c12	6%[10 µM]	11µM*	1%	-2%
SMILES	HTT ATP protect	HttQ103 aggreg	PINK1 expr mod	Epigenetic derep
COC(=O)c1ccc(Cl)cc1NC(=O)N1CC=C(c2c[nH]c3ccccc23)CC1	.	.	0%	28µM*
Cn1c(CCCOc2ccc(Cl)cc2Cl)nnc1SCC(=O)Nc1nccs1	-2%[10 µM]	-9%	13µM*	-1%
Cc1nc(Nc2c(Cl)cccc2Cl)sc1C(=O)Nc1ccccc1	-15%[10 µM]	11µM*	4%	-1%
Cc1ccc(NC(=S)NNc2ncc(C(F)(F)F)cc2Cl)c(C)c1	17%	?	7%	0%
COc1ccc(-n2c(-c3ccc(Br)cc3)c[n+]3c2CCCCC3)cc1	13%[10 µM]	2.2µM*	3%	3%
Cc1cc(C)c2c(N)c(C(=O)Nc3ccccc3C(F)(F)F)sc2n1	.	.	2%	0%
COc1cc(C(=O)Nc2nc3ccccc3s2)ccc1OCc1c(C)noc1C	14%	1%	19%[38.3 µM]	4%
CC(C)(C)C1CCC2(CC1)C(C#N)=C(SCC(=O)Nc1ccccc1)NC(=O)C2C#N (centres undefined)	-46%	?	22µM*	-1%
CC1(C(=O)NC(=S)NNC(=O)c2ccncc2)CCCCC1	15%[1.9 µM]	15%	3%	?
O=C(COc1nsnc1N1CCOCC1)N/N=C/c1ccccc1O	.	14µM*	4%	0%
CCc1ccc(NC(=O)c2ccnc(C(C)(C)C)c2)cc1	-9%	-16%	0%[38.3 µM]	0%
Cc1nc([N+](=O)[O-])c(Br)n1CC(=O)c1ccc(Cl)cc1	-148%	?	-5%	-4%
O=C(C1CCN(S(=O)(=O)c2cccc3nsnc23)CC1)N1CC=C(c2ccccc2)CC1	-35%	-28%	4%	-1%
O=C(NC1CCCCC1)C1CCN(S(=O)(=O)c2cccc3nsnc23)CC1	-3%	3%	10µM*	-2%
O=C1S/C(=C\c2ccc(N3CCOCC3)o2)C(=O)N1Cc1ccc(F)cc1	-31%	7%	?	3.5µM*
N#Cc1nc(-c2ccc(OCc3ccc(Cl)cc3)cc2)oc1NCc1cccnc1	-40%	-4%	14%	1%
CC(=O)NC12CC3CC(C1)CC(C(=O)OCC(=O)Nc1c(F)cccc1F)(C3)C2	.	.	0%	.
N#C/C(=C\c1ccc(N2CCCCC2)o1)C(=O)Nc1cccc(Br)c1	-10%[10 µM]	?	6.3µM*	?
O=C(N/N=C/c1sc2ccccc2c1O)c1cccc2ccccc12	-87%[10 µM]	1.4µM*	1%	0%
COc1ccc(-n2c(-c3ccc(Br)cc3)c[n+]3c2SC(C)C3)cc1 (centres undefined)	.	10µM*	6%	3%
COc1cc2c(cc1OC)CN(Cc1nc3ccsc3c(=O)[nH]1)CC2	23%[10 µM]	4µM*	-3%	-12%
COC(=O)C1C2CC(C(Br)C2Br)C1C(=O)O (centres undefined)	.	.	5%	.
Cc1ccc(COc2ccsc2C(=O)O)cc1	-31%	-19%	1%	1%
Cc1ccccc1N=Cc1cc2c(cc1O)OC(N)=C(C#N)C2c1ccccc1 (centres undefined)	26%[1.9 µM]	?	-2%	0%
Cc1cccc(C)c1N/C=C/c1onc(C)c1[N+](=O)[O-]	-13%	-4%	40µM*	?
COc1ccc(CN2CCN(C(=O)c3ccc(S(=O)(=O)NCc4ccco4)cc3)CC2)cc1F	.	.	5%	.
CCCCN(CCCC)C(=S)N/N=C/c1c(C)[nH]n(-c2ccccc2)c1=O	-112%	11µM*	15%	1%

High-throughput results as filed in PubChem.
